Test results: PubChem BioAssay AID602144 (Vanderbilt Specialized Chemistry Center, 2011)
Unmarked numbers belong to inactive results. Active and inactive are the calls of the source. Rule as the data show it: active = remaining activity below about 50%; inactive = the rest.

target: Phospholipase D1 (Homo sapiens) (UniProt Q13393); test: PLD1 inhibitors in cells, Calu-1 cells, single concentration (AID 602144); details: cellular PLD1 activity, active compounds read low;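 also: tested at 200 nM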
Sequence (Q13393 whole entry, looked up): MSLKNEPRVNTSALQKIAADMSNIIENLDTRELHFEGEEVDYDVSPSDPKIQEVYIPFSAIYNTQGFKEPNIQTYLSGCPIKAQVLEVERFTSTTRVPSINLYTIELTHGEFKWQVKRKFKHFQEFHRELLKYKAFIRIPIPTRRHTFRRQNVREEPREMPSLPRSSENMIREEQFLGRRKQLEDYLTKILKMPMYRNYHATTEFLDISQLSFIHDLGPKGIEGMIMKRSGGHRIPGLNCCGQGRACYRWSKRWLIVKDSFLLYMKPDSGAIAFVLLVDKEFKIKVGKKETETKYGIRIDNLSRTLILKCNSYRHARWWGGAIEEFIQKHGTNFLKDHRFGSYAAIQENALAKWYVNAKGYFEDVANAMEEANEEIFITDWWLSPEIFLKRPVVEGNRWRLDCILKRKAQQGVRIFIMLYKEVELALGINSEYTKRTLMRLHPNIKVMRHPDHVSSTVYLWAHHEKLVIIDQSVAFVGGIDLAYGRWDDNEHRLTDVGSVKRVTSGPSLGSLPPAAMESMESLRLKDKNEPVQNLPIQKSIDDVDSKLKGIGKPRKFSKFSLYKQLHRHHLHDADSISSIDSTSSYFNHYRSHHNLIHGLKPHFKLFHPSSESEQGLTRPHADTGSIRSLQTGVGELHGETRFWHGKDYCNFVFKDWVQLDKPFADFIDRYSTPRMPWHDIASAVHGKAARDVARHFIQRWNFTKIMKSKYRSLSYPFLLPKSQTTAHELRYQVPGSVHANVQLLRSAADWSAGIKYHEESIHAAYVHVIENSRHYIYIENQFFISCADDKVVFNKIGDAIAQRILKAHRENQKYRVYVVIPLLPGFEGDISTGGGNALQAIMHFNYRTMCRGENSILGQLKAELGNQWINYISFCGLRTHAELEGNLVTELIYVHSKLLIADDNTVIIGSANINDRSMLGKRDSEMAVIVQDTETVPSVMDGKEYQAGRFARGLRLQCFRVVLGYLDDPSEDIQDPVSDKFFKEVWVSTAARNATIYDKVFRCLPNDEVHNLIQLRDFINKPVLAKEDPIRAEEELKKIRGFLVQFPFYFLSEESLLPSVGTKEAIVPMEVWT
Sequence (Q13393 whole entry, looked up): as above

| SMILES | remaining activity |
| --- | --- |
| O=C(NCCN1CCN(c2ncccn2)CC1)c1ccc(F)cc1 | 76.5% |
| CC1(C)[C@@H]2CC[C@@]1(CS(=O)(=O)NCCN1CCC(n3c(=O)[nH]c4ccccc43)CC1)C(=O)C2 | 103% |
| O=C(NCCN1CCC(n2c(=O)[nH]c3ccccc32)CC1)C1CCCCCC1 | 98.9% |
| O=C(NCCN1CCC(n2c(=O)[nH]c3ccccc32)CC1)c1cccc(F)n1 | 34% (active) |
| O=C1c2ccccc2C(=O)N1CCCNc1ccc2ccccc2c1 | 145% |
| O=C(NCCN1CCC(n2c(=O)n(C(=O)c3ccc(Cl)cc3)c3ccccc32)CC1)c1ccc(Cl)cc1 | 27.8% (active) |
| Cc1ccc(C(=O)NCCN2CCC(n3c(=O)[nH]c4cc(Br)ccc43)CC2)cc1 | 3.74% (active) |
| C[C@@H](CN1CCC(n2c(=O)[nH]c3ccc(F)cc32)CC1)NC(=O)c1ccc(Cl)cc1 | 17.7% (active) |
| C[C@H](CN1CCC2(CC1)CNc1ccccc12)NC(=O)c1ccc2ccccc2c1 | 34.6% (active) |
| Cc1ccc(C(=O)NCCN2CCN(c3ncccn3)CC2)cc1 | 84.2% |
| O=C(N[C@@H](Cc1ccccc1)CN1CCC(n2c(=O)[nH]c3ccccc32)CC1)c1ccc2ccccc2c1 | 113% |
| CN1CCC2(CCN(CCNC(=O)c3ccc4ccccc4c3)CC2)C1=O | 120% |
| C[C@@H](CN1CC=C(n2c(=O)[nH]c3ccccc32)CC1)NC(=O)c1ccc2ccccc2c1 | 0.0151% (active) |
| C[C@@H](CN1CCC(n2c(=O)[nH]c3ccccc32)CC1)NC(=O)CSc1ccccc1 | 48.1% (active) |
| O=C(NCCN1CCC(n2c(=O)[nH]c3ccccc32)CC1)C1CCc2ccccc2C1 (stereo not given) | 77.8% |
| O=C1c2ccccc2C(=O)N1CCCNc1cccc(F)c1 | 166% |
| O=C(NCCN1CCC(c2nc3ccccc3[nH]2)CC1)c1cnc2ccccc2c1 | 123% |
| O=C(NCCN1CCC2(CC1)CCN(c1ccccc1)C2=O)c1cnc2ccccc2c1 | 109% |
| O=C(NCCN1CCN(c2ccccn2)CC1)c1ccc(F)cc1 | 126% |
| C[C@H](CN1CCC(n2nnc3ccccc32)CC1)NC(=O)c1ccc2ccccc2c1 | 27.1% (active) |

| SMILES | remaining activity |
| --- | --- |
| COc1ccc(S(=O)(=O)NCCN2CCC(n3c(=O)[nH]c4ccccc43)CC2)cc1OC | 115% |
| CC(C)[C@@H](CN1CCC(n2c(=O)[nH]c3ccccc32)CC1)NC(=O)c1ccc2ccccc2c1 | 84.6% |
| Nc1ccc(C(=O)NCCN2CCC(n3c(=O)[nH]c4ccccc43)CC2)c(F)c1 | 68.5% |
| Cn1c(=O)n(C2CCN(CCNC(=O)c3ccc4ccccc4c3)CC2)c2ccccc21 | 71.6% |
| O=C(NCCN1CCC(n2c(=O)[nH]c3ccccc32)CC1)c1cccc(Cl)n1 | 37.8% (active) |
| C[C@@H](CN1CCC2(C=Cc3ccccc32)CC1)NC(=O)c1cnc2ccccc2c1 | 137% |
| CCOC(=O)CNC(=O)NCCN1CCC(n2c(=O)[nH]c3ccccc32)CC1 | 136% |
| O=C(NCCN1CCC(n2c(=O)[nH]c3ccccc32)CC1)NCc1cccc(F)c1 | 45.6% (active) |
| C[C@@H](CN1CCC2(CNCc3ccccc32)C1)NC(=O)c1ccc2ccccc2c1 (stereo not given in full) | 95.4% |
| O=C(C1C[C@@H]1c1ccccc1)N1CCC(n2c(=O)[nH]c3cc(Cl)ccc32)CC1 (stereo not given in full) | 89.8% |
| C[C@@H](CN1CCC(n2c(=O)[nH]c3cc(-c4ccc(C(F)(F)F)cc4)ccc32)CC1)NC(=O)[C@H]1C[C@@H]1c1ccccc1 | 63.9% |
| CS(=O)(=O)N1CC2(CCN(CCNC(=O)c3ccc4ccccc4c3)CC2)c2ccccc21 | 136% |
| O=c1[nH]c2ccccc2n1C1CCN(CCNS(=O)(=O)c2ccc(OC(F)(F)F)cc2)CC1 | 117% |
| O=C(NCCN1CCN(c2ccncc2)CC1)c1c2ccccc2cc2ccccc12 | 183% |
| O=C(NCCN1CCN(c2ccncc2)CC1)c1cc2ccccc2s1 | 147% |
| O=c1[nH]c2ccccc2n1C1CCN(CCNS(=O)(=O)c2cccc3cccnc23)CC1 | 121% |
| Cn1c(C(=O)NCCN2CCN(c3ccncc3)CC2)cc2ccccc21 | 188% |
| O=c1[nH]c2ccccc2n1C1CCN(CCNS(=O)(=O)c2cc(Cl)ccc2Cl)CC1 | 104% |
| O=C(NCCN1CCC2(C=Cc3ccccc32)CC1)c1cnc2ccccc2c1 | 126% |
| O=C(c1ccc(Cl)cc1)N(CCN1CCC(n2c(=O)[nH]c3ccccc32)CC1)C(=O)c1ccc(Cl)cc1 | 63.9% |
